Data reported in article PMC5515408, “Sequence-specific DNA binding by MYC/MAX to low-affinity non-E-box motifs”.
Over roughly 5,000 sequences, “log2 normalized fluorescence” has its median near 0.089; the highest 2% begin near 0.81. Shown is part of a subset that was picked to be rich in the highest values.

biological target: MYC (p64);MAX (p21), in MYC:MAX (human;human, UniProt P01106-1;P61244-2 1-439;1-151, |); test: protein-binding microarray (anti-MAX antibody); PBM: 15 mM Tris-HCl pH 7.5, 100 mM KCl, 0.075% NP40, 7.5 mM beta-mercaptoethanol, 375 ng/ul BSA, 8 ng/ul poly(dA-dT):(dA-dT), 550 ng complex, 60 min, room tempe; high values mean tight binding; conditions: protein: recombinant;recombinant; tags: 6xHis;6xHis; copies: 1;1; label: 3' end of printed strand (linker) attached to glass slide; dsDNA, one strand shown
Method in brief: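 Binding, given as log2 normalized fluorescence, was measured on a custom Agilent glass array. The array bore ~5000 unique 12-nt sequences spotted in triplicate and converted to double strands by primer extension. It was incubated with 550 ng of human His-tagged MYC:MAX or MAX:MAX dimers from E. coli for 60 min at room temperature in Tris-KCl buffer, pH 7.5, with NP40, BSA and poly(dA-dT) competitor, and bound protein was detected with anti-MAX and secondary antibodies and scanned at 543 nm.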

Sequence of MYC (p64);MAX (p21), in MYC:MAX (P01106 16-454, chain 1 of 2): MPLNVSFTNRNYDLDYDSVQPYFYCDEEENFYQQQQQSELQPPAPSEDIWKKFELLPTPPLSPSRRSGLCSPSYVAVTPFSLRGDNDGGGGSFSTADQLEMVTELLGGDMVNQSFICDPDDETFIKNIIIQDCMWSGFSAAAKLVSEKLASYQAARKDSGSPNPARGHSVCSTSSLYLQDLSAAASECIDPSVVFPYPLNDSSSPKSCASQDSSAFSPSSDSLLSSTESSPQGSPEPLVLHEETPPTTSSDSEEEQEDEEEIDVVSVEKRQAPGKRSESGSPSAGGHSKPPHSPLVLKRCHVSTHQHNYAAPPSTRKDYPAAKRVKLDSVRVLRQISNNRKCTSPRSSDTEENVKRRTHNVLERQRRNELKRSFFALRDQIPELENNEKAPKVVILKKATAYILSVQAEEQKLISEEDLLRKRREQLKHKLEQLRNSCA
Sequence of MYC (p64);MAX (p21), in MYC:MAX (P61244 other isoform, or with tags, fused parts or gaps |, chain 2 of 2): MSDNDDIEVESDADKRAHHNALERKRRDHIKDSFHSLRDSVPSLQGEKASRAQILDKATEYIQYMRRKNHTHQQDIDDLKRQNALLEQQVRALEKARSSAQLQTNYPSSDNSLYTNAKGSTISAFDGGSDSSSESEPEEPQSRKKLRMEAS

Sequence | binding signal
CCGGCTGGTACGTGGTCTTAATAGCTAAGATTACTATATCGACG | 0.364 log2 normalized fluorescence
CCGGCTGATGAGCAGTATTAATAGCTAAGATTACTATATCGACG | -0.0208 log2 normalized fluorescence
CCGGCTGACGTCACGTATTAATAGCTAAGATTACTATATCGACG | 0.246 log2 normalized fluorescence
CCGGCTGACACGTGAGGTTAATAGCTAAGATTACTATATCGACG | 0.702 log2 normalized fluorescence
CCGGCTGATCGGCGGTATTAATAGCTAAGATTACTATATCGACG | 0.0519 log2 normalized fluorescence
CCGGCTACTATGCCATGTTAATAGCTAAGATTACTATATCGACG | 0.159 log2 normalized fluorescence
CCGGCGCACACGTGCTATTAATAGCTAAGATTACTATATCGACG | 0.875 log2 normalized fluorescence
CCGGCCGACACGTGATATTAATAGCTAAGATTACTATATCGACG | 0.927 log2 normalized fluorescence
CCGGCTGACCTCCCGTATTAATAGCTAAGATTACTATATCGACG | 0.167 log2 normalized fluorescence
CCGGCTGACATGTGGTTTTAATAGCTAAGATTACTATATCGACG | 0.359 log2 normalized fluorescence
CCGGCTCACGATGGGGCTTAATAGCTAAGATTACTATATCGACG | 0.398 log2 normalized fluorescence
CCGGCTGACACGTGCAATTAATAGCTAAGATTACTATATCGACG | 0.779 log2 normalized fluorescence
CCGGCTGACACGTGTTATTAATAGCTAAGATTACTATATCGACG | 0.722 log2 normalized fluorescence
CCGGCTGAGCCGCTGTATTAATAGCTAAGATTACTATATCGACG | 0.0565 log2 normalized fluorescence
CCGGCTAGCACGTGGTATTAATAGCTAAGATTACTATATCGACG | 0.917 log2 normalized fluorescence
CCGGCTGAACGTGTGTATTAATAGCTAAGATTACTATATCGACG | 0.493 log2 normalized fluorescence
CCGGCTGACTCGTGCTGTTAATAGCTAAGATTACTATATCGACG | 0.41 log2 normalized fluorescence
CCGGCTGAACGGTTGTATTAATAGCTAAGATTACTATATCGACG | 0.123 log2 normalized fluorescence
CCGGCTGACACGTGAAGTTAATAGCTAAGATTACTATATCGACG | 0.527 log2 normalized fluorescence
CCGGCTGAATCAGAGTATTAATAGCTAAGATTACTATATCGACG | 0.0753 log2 normalized fluorescence
CCGGCTAGCACGTGGCATTAATAGCTAAGATTACTATATCGACG | 0.803 log2 normalized fluorescence
CCGGCTGCCATGTGGGATTAATAGCTAAGATTACTATATCGACG | 0.899 log2 normalized fluorescence
CCGGCTGTCATGTGGTATTAATAGCTAAGATTACTATATCGACG | 0.631 log2 normalized fluorescence
CCGGCCTGCACGTGGTATTAATAGCTAAGATTACTATATCGACG | 0.875 log2 normalized fluorescence
CCGGCTGCATCGTGGTATTAATAGCTAAGATTACTATATCGACG | 0.636 log2 normalized fluorescence

Sequence | binding signal
CCGGCTGGCACCCGGTATTAATAGCTAAGATTACTATATCGACG | 0.242 log2 normalized fluorescence
CCGGCTGACACGTGGTGTTAATAGCTAAGATTACTATATCGACG | 0.534 log2 normalized fluorescence
CCGGCTTACACGTGGGATTAATAGCTAAGATTACTATATCGACG | 0.81 log2 normalized fluorescence
CCGGCTCACACGTGATATTAATAGCTAAGATTACTATATCGACG | 0.75 log2 normalized fluorescence
CCGGCTGAGTGACAGTATTAATAGCTAAGATTACTATATCGACG | 0.00932 log2 normalized fluorescence
CCGGCTGAGGTAATGTATTAATAGCTAAGATTACTATATCGACG | 0.138 log2 normalized fluorescence
CCGGCTTAGACGTGGTATTAATAGCTAAGATTACTATATCGACG | 0.235 log2 normalized fluorescence
CCGGCTGACACGTGGATTTAATAGCTAAGATTACTATATCGACG | 0.893 log2 normalized fluorescence
CCGGCTGGCACGTGGTATTAATAGCTAAGATTACTATATCGACG | 0.809 log2 normalized fluorescence
CCGGCTACTACGTGGTATTAATAGCTAAGATTACTATATCGACG | 0.34 log2 normalized fluorescence
CCGGCTCCAACGTGGTATTAATAGCTAAGATTACTATATCGACG | 0.579 log2 normalized fluorescence
CCGGCTGACACGTGATATTAATAGCTAAGATTACTATATCGACG | 0.522 log2 normalized fluorescence
CCGGCTGACACGTGGAATTAATAGCTAAGATTACTATATCGACG | 0.698 log2 normalized fluorescence
CCGGCTGAGACCTGCTATTAATAGCTAAGATTACTATATCGACG | -0.0388 log2 normalized fluorescence
CCGGCTGAATAATTGTATTAATAGCTAAGATTACTATATCGACG | -0.0392 log2 normalized fluorescence
CCGGCCGACACGTGGGCTTAATAGCTAAGATTACTATATCGACG | 0.893 log2 normalized fluorescence
CCGGCTCAGACGTGGTATTAATAGCTAAGATTACTATATCGACG | 0.391 log2 normalized fluorescence
CCGGCTGAACACACGTATTAATAGCTAAGATTACTATATCGACG | 0.419 log2 normalized fluorescence
CCGGCTGTCACGTGGAATTAATAGCTAAGATTACTATATCGACG | 0.766 log2 normalized fluorescence
CCGGCGGAGACGATGTTTTAATAGCTAAGATTACTATATCGACG | 0.0761 log2 normalized fluorescence
CCGGCTGAAAAGAGGTATTAATAGCTAAGATTACTATATCGACG | -0.00138 log2 normalized fluorescence
CCGGCTGAATGTTGGTATTAATAGCTAAGATTACTATATCGACG | 0.176 log2 normalized fluorescence
CCGGCTGACACTTTGTATTAATAGCTAAGATTACTATATCGACG | 0.302 log2 normalized fluorescence
CCGGCCGCGACGTGGTATTAATAGCTAAGATTACTATATCGACG | 0.471 log2 normalized fluorescence
CCGGCTGCCACGTCGTATTAATAGCTAAGATTACTATATCGACG | 0.37 log2 normalized fluorescence

Sequence | binding signal
CCGGCTGAAGGATGGTATTAATAGCTAAGATTACTATATCGACG | 0.0538 log2 normalized fluorescence
CCGGCTGACACGTGATGTTAATAGCTAAGATTACTATATCGACG | 0.851 log2 normalized fluorescence
CCGGCGCGCACGTGGTATTAATAGCTAAGATTACTATATCGACG | 0.813 log2 normalized fluorescence
CCGGCTCTTACGTGGTATTAATAGCTAAGATTACTATATCGACG | 0.358 log2 normalized fluorescence
CCGGCAGACACTTGGTATTAATAGCTAAGATTACTATATCGACG | 0.421 log2 normalized fluorescence
CCGGCTGAAACATCGTATTAATAGCTAAGATTACTATATCGACG | 0.226 log2 normalized fluorescence
CCGGCTGACACGCATTATTAATAGCTAAGATTACTATATCGACG | 0.524 log2 normalized fluorescence
CCGGCTGATACGTGGTCTTAATAGCTAAGATTACTATATCGACG | 0.408 log2 normalized fluorescence
CCGGCTGAGGACCGGTATTAATAGCTAAGATTACTATATCGACG | -0.014 log2 normalized fluorescence
CCGGCTGAAACACAGTATTAATAGCTAAGATTACTATATCGACG | 0.249 log2 normalized fluorescence
CCGGCTGAGCCATCGTATTAATAGCTAAGATTACTATATCGACG | 0.0938 log2 normalized fluorescence
CCGGCTGAATCTTGGTATTAATAGCTAAGATTACTATATCGACG | -0.0321 log2 normalized fluorescence
CCGGCTGACACGTGAATTTAATAGCTAAGATTACTATATCGACG | 0.712 log2 normalized fluorescence
CCGGCTGAGTTTCCGTATTAATAGCTAAGATTACTATATCGACG | -0.0243 log2 normalized fluorescence
CCGGCTGAAGGGTGGTATTAATAGCTAAGATTACTATATCGACG | 0.18 log2 normalized fluorescence
CCGGCTGACACGTGACATTAATAGCTAAGATTACTATATCGACG | 0.756 log2 normalized fluorescence
CCGGCTGTCACGTGGTATTAATAGCTAAGATTACTATATCGACG | 0.706 log2 normalized fluorescence
CCGGCTGAAAGAGAGTATTAATAGCTAAGATTACTATATCGACG | -0.0282 log2 normalized fluorescence
CCGGCTGACCTTGAGTATTAATAGCTAAGATTACTATATCGACG | 0.204 log2 normalized fluorescence
CCGGCTGAGCATATGTATTAATAGCTAAGATTACTATATCGACG | 0.395 log2 normalized fluorescence
CCGGCGGACACGTGCTATTAATAGCTAAGATTACTATATCGACG | 0.839 log2 normalized fluorescence
CCGGCTGACGTCAGGTATTAATAGCTAAGATTACTATATCGACG | 0.293 log2 normalized fluorescence
CCGGCTGACACGTGCGCTTAATAGCTAAGATTACTATATCGACG | 0.633 log2 normalized fluorescence
